Data as given in the supplement of paper PMC8728848.
The entries come from a sample that favours the strongest signals as a whole.

Experiments:
Experiment in all cases: glycan array binding signal (z-score within array); higher = stronger binding
Settings in all cases: glycan notation: IUPAC condensed, linker removed
[1] = target: Fuc(a1-2)Gal(b1-4)[Fuc(a1-3)]GlcNAc(b1-3)GalNAc
In short: (§1)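 Glycan array data came from 3228 arrays in the Consortium for Functional Glycomics database, and only arrays with an available protein sequence were kept. Glycan names were put into IUPAC-condensed notation, and columns mapping to the same glycan were averaged. The binding signal is a within-array Z-score, averaged across arrays of one protein sequence run at different concentrations or buffers and across linkers. A negative Z-score can be read as non-binding.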

[2] = target: Fuc(a1-2)[Gal(a1-3)]Gal(b1-3)GlcNAc
In short: as §1

[3] = target: Fuc(a1-2)[Gal(a1-3)]Gal(b1-3)GlcNAc(b1-2)Man(a1-3)[Fuc(a1-2)[Gal(a1-3)]Gal(b1-3)GlcNAc(b1-2)Man(a1-6)]Man(b1-4)GlcNAc(b1-4)GlcNAc
In short: as §1

[4] = target: Fuc(a1-2)[Gal(a1-3)]Gal(b1-3)GlcNAc(b1-2)Man(a1-3)[Fuc(a1-2)[Gal(a1-3)]Gal(b1-3)GlcNAc(b1-2)Man(a1-6)]Man(b1-4)GlcNAc(b1-4)[Fuc(a1-6)]GlcNAc
In short: as §1

[5] = target: Fuc(a1-2)[Gal(a1-3)]Gal(b1-3)GlcNAc(b1-6)GalNAc
In short: as §1

[6] = target: Fuc(a1-2)[Gal(a1-3)]Gal(b1-4)Glc
In short: as §1

[7] = target: Fuc(a1-2)[Gal(a1-3)]Gal(b1-4)GlcNAc
In short: as §1

[8] = target: Fuc(a1-2)[Gal(a1-3)]Gal(b1-4)GlcNAc(b1-2)Man
In short: as §1

[9] = target: Fuc(a1-2)[Gal(a1-3)]Gal(b1-4)GlcNAc(b1-2)Man(a1-3)[Fuc(a1-2)[Gal(a1-3)]Gal(b1-4)GlcNAc(b1-2)Man(a1-6)]Man(b1-4)GlcNAc(b1-4)GlcNAc
In short: as §1

[10] = target: Fuc(a1-2)[Gal(a1-3)]Gal(b1-4)GlcNAc(b1-2)Man(a1-3)[Fuc(a1-2)[Gal(a1-3)]Gal(b1-4)GlcNAc(b1-2)Man(a1-6)]Man(b1-4)GlcNAc(b1-4)[Fuc(a1-6)]GlcNAc
In short: as §1

[11] = target: Fuc(a1-2)[Gal(a1-3)]Gal(b1-4)GlcNAc(b1-3)GalNAc
In short: as §1

[12] = target: Fuc(a1-2)[Gal(a1-3)]Gal(b1-4)GlcNAc(b1-6)GalNAc
In short: as §1

[13] = target: Fuc(a1-2)[Gal(a1-3)]Gal(b1-4)[Fuc(a1-3)]GlcNAc
In short: as §1

[14] = target: Fuc(a1-3)[Gal(b1-4)]GlcNAc(b1-2)Man(a1-3)[Fuc(a1-3)[Gal(b1-4)]GlcNAc(b1-2)Man(a1-6)]Man(b1-4)GlcNAc(b1-4)GlcNAc
In short: as §1

[15] = target: Fuc(a1-3)[Gal(b1-4)]GlcNAc(b1-3)Gal(b1-3)[Fuc(a1-4)]GlcNAc
In short: as §1

[16] = target: Fuc(a1-3)[Gal(b1-4)]GlcNAc(b1-3)Gal(b1-4)[Fuc(a1-3)]GlcNAc(b1-3)Gal(b1-4)[Fuc(a1-3)]GlcNAc
In short: as §1

[17] = target: Fuc(a1-3)[Gal(b1-4)]GlcNAc(b1-6)GalNAc
In short: as §1

[18] = target: Fuc(a1-3)[Gal3S(b1-4)]GlcNAc6S
In short: as §1

[19] = target: Gal(a1-3)Fuc(a1-2)Gal(b1-4)GlcNAc(b1-3)[Gal(a1-3)Fuc(a1-2)Gal(b1-4)GlcNAc(b1-6)]GalNAc
In short: as §1

[20] = target: Gal(b1-3)GlcNAc(b1-2)Man(a1-3)[Gal(b1-3)GlcNAc(b1-2)Man(a1-6)]Man(b1-4)GlcNAc(b1-4)GlcNAc
In short: as §1

[21] = target: Gal(b1-3)GlcNAc(b1-3)Gal(b1-4)GlcNAc(b1-3)Gal(b1-4)GlcNAc(b1-2)[Gal(b1-3)GlcNAc(b1-3)Gal(b1-4)GlcNAc(b1-3)Gal(b1-4)GlcNAc(b1-6)]Man(a1-6)[Gal(b1-3)GlcNAc(b1-3)Gal(b1-4)GlcNAc(b1-3)Gal(b1-4)GlcNAc(b1-2)Man(a1-3)]Man(b1-4)GlcNAc(b1-4)[Fuc(a1-6)]GlcNAc
In short: as §1

[22] = target: Gal(b1-4)GlcNAc(b1-2)Man(a1-3)Man(b1-4)GlcNAc(b1-4)GlcNAc
In short: as §1

[23] = target: Gal(b1-4)GlcNAc(b1-2)Man(a1-3)[GlcNAc(b1-2)Man(a1-6)]Man(b1-4)GlcNAc(b1-4)GlcNAc
In short: as §1

[24] = target: Gal(b1-4)GlcNAc(b1-2)[Gal(b1-4)GlcNAc(b1-4)]Man(a1-3)[Gal(b1-4)GlcNAc(b1-2)Man(a1-6)]Man(b1-4)GlcNAc(b1-4)GlcNAc
In short: as §1

[25] = target: Gal(b1-4)GlcNAc(b1-3)Gal(b1-3)GalNAc
In short: as §1

[26] = target: Gal(b1-4)GlcNAc(b1-3)Gal(b1-3)GlcNAc
In short: as §1

[27] = target: Gal(b1-4)GlcNAc(b1-3)Gal(b1-4)Glc
In short: as §1

[28] = target: Gal(b1-4)GlcNAc(b1-3)Gal(b1-4)GlcNAc(b1-3)Gal(b1-4)GlcNAc(b1-2)Man(a1-3)[Gal(b1-4)GlcNAc(b1-3)Gal(b1-4)GlcNAc(b1-3)Gal(b1-4)GlcNAc(b1-2)Man(a1-6)]Man(b1-4)GlcNAc(b1-4)[Fuc(a1-6)]GlcNAc
In short: as §1

B1: EEA (Euonymus europaeus) (protein)
chain: MASTIIATGPTYRVYCRAAPNYNMIVGKGVAFLAPIDETNELQYWYKDDTYSYIKDEAGLPAFSLVNKATGLTLKHSNHHPVPVKLVTYNPNVVDESVLWSQADDRGDGYSAIRSLTNPASHLEAAPLNDWSYNGAIIMGGVWIDAYNQQWKIEPHTG
- glycan array binding signal (z-score) [1]: 0.023
- glycan array binding signal (z-score) [2]: 5.83
- glycan array binding signal (z-score) [3]: 5.22
- glycan array binding signal (z-score) [4]: 3.76
- glycan array binding signal (z-score) [5]: 3.77
- glycan array binding signal (z-score) [6]: 4.49
- glycan array binding signal (z-score) [7]: 6.17
- glycan array binding signal (z-score) [8]: 3.94
- glycan array binding signal (z-score) [9]: 11.4
- glycan array binding signal (z-score) [10]: 5.12
- glycan array binding signal (z-score) [11]: 4.01
- glycan array binding signal (z-score) [12]: -0.195
- glycan array binding signal (z-score) [13]: -0.181
- glycan array binding signal (z-score) [14]: -0.21
- glycan array binding signal (z-score) [15]: -0.169
- glycan array binding signal (z-score) [16]: -0.252
- glycan array binding signal (z-score) [17]: -0.124
- glycan array binding signal (z-score) [18]: -0.209
- glycan array binding signal (z-score) [19]: 4.66
- glycan array binding signal (z-score) [20]: -0.157
- glycan array binding signal (z-score) [21]: -0.049
- glycan array binding signal (z-score) [22]: -0.282
- glycan array binding signal (z-score) [23]: -0.235
- glycan array binding signal (z-score) [24]: -0.173
- glycan array binding signal (z-score) [25]: -0.23
- glycan array binding signal (z-score) [26]: -0.101
- glycan array binding signal (z-score) [27]: -0.156
- glycan array binding signal (z-score) [28]: -0.144
